Assay outcomes as filed in PubChem BioAssay.
TDP1 block – blocks human tyrosyl-DNA phosphodiesterase 1. recombinant TDP1, AlphaScreen DNA substrate cleavage. Potency, µM (highest dose often 130 µM), actives largely listed as inhibitors. 0.28% of 350,000 active. AID 485290; also: nearly all actives have a fitted effect of over 40% in size
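Recombinant E. coli-expressed Tdp1 (1 nM) preincubated with compound 15 min at RT, then 5'-biotin/3'-phosphotyrosine-FITC DNA substrate (15 nM) added for 5 min. AlphaScreen beads (10 ug/ml) added, 10 min RT; tyrosine-FITC cleavage read as signal loss.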
TDP1 cell noCPT – qHTS for Inhibitors of human tyrosyl-DNA phosphodiesterase 1 (TDP1): qHTS in cells in absence of CPT | DT40 Tdp1-/- hTDP1 cells, no CPT, ATP luminescence, 48 h | Potency, µM (series often up to 46.2 µM), actives largely listed as inhibitors | 15% of 420,000 active; also: nearly all actives have a fitted effect of over 55% in size
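Luminescent ATP content (CellTiter-Glo) served as the growth readout. Knockout chicken DT40 cells expressing human TDP1 were exposed to compounds without camptothecin for a minimum 48 hr at 37 °C.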
RORg inh – ROR gamma (mouse) transcription inhibition; P51450; Drosophila S2 Gal4-RORgamma UAS-luciferase reporter, 20 h; Potency, µM (top dose mostly 53.6 µM), usual class: inhibitors; 5.4% of 310,000 active; AID 2551; also: nearly all actives have a fitted effect of over 60% in size
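Schneider cells (Drosophila), stable Gal4 DBD–ROR gamma + UAS-luc; 1 hr cmpd preincubation; Cu2+ induction 700 uM final; 20 hr ambient; luminescence.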
TDP1 cell CPT – growth inhibition of DT40 Tdp1-/-;hTDP1 cells with camptothecin (screen for TDP1 inhibitors) | chicken DT40 Tdp1-/-;hTDP1 cells + 20 nM CPT, ATP luminescence, 48 h | Potency, µM (highest dose often 46.2 µM), usual class: inhibitors | 12% of 420,000 active | AID 686979; also: nearly all actives have a fitted effect of over 55% in size
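Chicken DT40 Tdp1-/- cells complemented with human TDP1, 400 cells/well, exposed to compounds plus 20 nM camptothecin for at least 48 h at 37 C; viability read as ATP content by CellTiter-Glo luminescence.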
Gal4-VP16 FLuc – Gal4-VP16 reporter inhibition counter-screen | Drosophila S2 Gal4-VP16 UAS-luciferase, luminescence, 20 h | Potency, µM (series often up to 53.6 µM), actives largely listed as inhibitors | 3.5% of 310,000 active;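 also: Gal4-VP16 expression switched on by copper sulfate through the metallothionein promoter; nearly all actives have a fitted effect of over 50% in size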
Hits are given with their value; i = inactive; ? = inconclusive; nt = no result given; [ ] = dose if it differs, or a comment. Shown are actives, neighbours in structure and some others; about 19% of the full set was active somewhere. Calls follow the shape of the dose curve; as a rule, active = well fitted curve in the direction sought with a large enough effect; inconclusive = small, poorly fitted or top-dose-only effect, or another doubt; inactive = no such curve, though single readings can be large; an effect the other way counts as inactive or inconclusive.

SMILES | TDP1 block | TDP1 cell noCPT | RORg inh | TDP1 cell CPT | Gal4-VP16 FLuc
COc1ccccc1C(=O)N(Cc1nc(-c2ccc(Cl)cc2)no1)C(C)C | i | 16µM | i | 29µM | i
CC(=O)N1CCCc2cc(S(=O)(=O)N(C)CC(=O)Nc3ccc(Cl)cc3C)ccc21 | i | 23µM | nt | 23µM | nt
CCOc1ccc(N(Cc2nnc3n2CCCCC3)C(=O)Nc2cccc(C)c2)cc1 | i | i | i | i | i
CC(=O)Nc1ccc(N(C(=O)c2ccco2)C(C(=O)NC2CCCC2)c2ccc(N(C)C)cc2)cc1 (stereo not drawn) | nt | i | 10µM | i | i
CN1CCN(c2ncnc3c2c(-c2ccccc2)cn3-c2ccc(F)cc2)CC1 | i | 5.2µM | i | 18µM | i
Cc1ccc2[nH]c3c(c2c1)CN(C(=O)CN1CCN(c2ccccn2)CC1)CC3 | i | ? | i[10 µM] | i | i
